The target in one assay is T1, TtCas6A (TTHA0078, Cas6) (Thermus thermophilus HB8).
T1 chain: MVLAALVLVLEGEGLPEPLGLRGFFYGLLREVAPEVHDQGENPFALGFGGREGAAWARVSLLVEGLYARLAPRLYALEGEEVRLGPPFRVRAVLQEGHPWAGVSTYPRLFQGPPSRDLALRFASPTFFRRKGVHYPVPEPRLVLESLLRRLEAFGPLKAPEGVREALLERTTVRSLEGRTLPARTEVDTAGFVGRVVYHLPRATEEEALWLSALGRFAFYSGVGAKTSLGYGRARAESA
Kind of assay: EMSA; Kd in FIG. 24C only. The note with it: chain copies: 2 stated (dimer in solution); hairpin; ssRNA; [17,28]. The text has this: FIG. 22 illustrates that TtCas6A and TtCas6B both cleave repeats R1 and R3 and retain their cleaved products. (A) Sequences and predicted secondary structures of T. thermophilus CRISPR repeats. Sites of cleavage are indicated with blue arrows. TtCas6e (TTHB192) cleaves repeat R2, while TtCas6A (TTHA0078) and TtCas6B (TTHB231) both cleave repeats R1 and R3. (B) Cleavage product binding affinities of TtCas6A and TtCas6B enzymes. Maltose binding protein (MBP)-fused TtCas6A or TtCas6B were bound to in 5′-radiolabelled, vitro transcribed R1 and R3 RNAs. Bound and unbound fractions were resolved by electrophoresis on a native polyacrylamide gel and visualized by phosphorimaging. The data for these and all subsequent binding assays were fit with standard binding isotherms (solid line). Error bars on each data point denote standard error of the mean (SEM) from three independent experiments. (C) Experiments to confirm single turnover. RNA cleavage assays were carried out at indicated protein:RNA ratios. RNA cleavage was monitored using denaturing polyacrylamide gel electrophoresis. The data from these and all subsequent endoribonuclease activity assays were fit with single exponential curves to yield first-order rate constants. (Top to bottom: FIG. 22A, SEQ ID NOs: 1, 2, 55).
To test the importance of the stem sequence for substrate RNA recognition by TtCas6A, a series of EMSAs was performed using R1 repeat-derived RNAs that carried single base pair substitutions (C-G→A-U). All mutant RNAs contained the complete 5′ segment and additional two nucleotides downstream of the cleavage site. Compared to the wild-type RNA, substitution of any of the four C-G base pairs in the stem led to about five-fold decrease in affinity (FIG. 24C). This is consistent with the observation that the lower three C-G base pairs are specifically read out by Arg129. The binding defect observed upon mutation of the closing (uppermost) base pair could be due to loss of stability of the stem-loop structure, which is determined by the closing base-pair (Serra et al, 1993). […]
In the case of GUUGCAAGGGAUUGAGACCCGUAAGGGUAU, the binding signal was ~5 fold lower affinity than wild-type RNA.

Still in this assay, the particulars now being: chain copies: 2 stated (dimer in solution); hairpin; ssRNA; [18,27].
Turning to GUUGCAAGGGAUUGAGCACCGUAAGGUGAU, the binding signal was ~5 fold lower affinity than wild-type RNA.

The same assay, now with this note: chain copies: 2 stated (dimer in solution); hairpin; ssRNA; [19,26].
Regarding GUUGCAAGGGAUUGAGCCACGUAAGUGGAU, the binding signal is ~5 fold lower affinity than wild-type RNA.

These data come from patent publication US20150152398, “Endoribonuclease and Methods of Use Thereof” (The Regents of the University of California, published 2015).
